Screens as filed in PubChem.
Only some compounds are listed: those with a hit (about 19% of all), similar ones and a draw of the others.
DT40 TDP1 CPT: growth inhibition of DT40 Tdp1-/-;hTDP1 cells with camptothecin (screen for TDP1 inhibitors). chicken DT40 Tdp1-/-;hTDP1 cells + 20 nM CPT, ATP luminescence, 48 h. Potency, µM (top dose mostly 46.2 µM), for inactives: at the top dose activity change, negative = growth inhibition, usual class: inhibitors. 420,000 compounds, 12% hits. AID 686979; further: potency means the concentration at half of the fitted maximal effect; on the % scale 0 is the no-effect control and ±100 the full control effect; nearly all actives have a fitted effect of over 55% in size
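Cell growth measured by CellTiter-Glo luminescence after a minimum 48 h, 37 C compound exposure with 20 nM CPT in Tdp1-knockout DT40 cells stably expressing hTDP1, seeded 400/well; qHTS titration format.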
SW480 rereplic: induces DNA re-replication in SW480 colon adenocarcinoma cells; SW480 DNA re-replication, Hoechst DNA content imaging, 48 h; Potency, µM (titrated, usually from 46.1 µM), inactives show top-dose re-replication activation, most hits filed as activators; 340,000 compounds, 1.8% hits; AID 624297; further: potency means the concentration at half of the fitted maximal effect; % of control where 0% means no effect; nearly all actives have a fitted effect of over 55% in size
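First, 250 cells per well were seeded. Next, compound or vehicle (23 nL) was pinned in, plates sat 48 hr at 37 C. Finally Hoechst was added for 40 min before fluorescence scanning.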
BCR signal inh: inhibitors of chronic active B-cell receptor signaling. ABC-DLBCL IkBa-CBG/CBR reporter, luminescence ratio, 4 h. Potency, µM (titrated, usually from 46.1 µM), for inactives: top-dose activity change, negative = inhibition, usual class: inhibitors. 340,000 compounds, 0.05% hits. AID 493014; active means well fitted inhibition curve with a large enough effect in the signal ratio, with a control signal flat, not every such curve was filed as active; inconclusive means small, poorly fitted or top-dose-only effect, or effect the other way, or a change in a side signal; the % refers to the signal ratio;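 further: potency means the concentration at half of the fitted maximal effect; plate controls were basal doxycycline-induced cells for no effect and cells given 10 µM MG132 for full effect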
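Compounds up to 46 uM were incubated four hours with TMD8 cells whose green CBG68 luciferase is fused to IkappaBalpha; red CBR luminescence normalised the signal, and concentration-effect curves were fitted to fusion, red and ratio data.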
IL-1B inflam inh: blocks inflammasome-driven IL-1 beta release; THP-1 LPS/ATP IL-1B secretion, AlphaLISA, 16 h; active compounds read low; activity change, % at 57.5 µM; 360,000 compounds, 4.7% hits; AID 743279; in the data active means activity change below about -50%; inconclusive means mostly about -30% to -49%; further: on the % scale 0 is the no-effect control and ±100 the full control effect
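Secreted IL-1B measured by AlphaLISA bead assay after 16 h compound exposure of THP-1 cells; compounds (final up to 57.5 uM) added 1 h before LPS (250 ng/mL) and ATP (1.25 mM) stimulation; lower signal means less secretion.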
MCF10A rerep: DNA re-replication induction in MCF 10a cells; MCF 10A DNA re-replication, Hoechst nuclear intensity, 48 h; Potency, µM (titrated, usually from 46.1 µM), for the others: at the top dose activity, positive = re-replication, usual class: activators; 350,000 compounds, 2.9% hits; AID 624296; further: potency means the concentration at half of the fitted maximal effect; % of control where 0% means no effect; nearly all actives have a fitted effect of over 50% in size
TDP1 cell noCPT: qHTS for Inhibitors of human tyrosyl-DNA phosphodiesterase 1 (TDP1): qHTS in cells in absence of CPT | DT40 Tdp1-/- hTDP1 cells, no CPT, ATP luminescence, 48 h | Potency, µM (top dose mostly 46.2 µM), without a hit: top-dose activity change, negative = growth inhibition, usual class: inhibitors | 420,000 compounds, 15% hits | AID 686978, 2013; further: potency means the concentration at half of the fitted maximal effect; on the % scale 0 is the no-effect control and ±100 the full control effect; nearly all actives have a fitted effect of over 55% in size
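Camptothecin absent (DMSO only). Human TDP1-complemented DT40 knockout cells, 400 cells/well, 37 °C for minimum 48 hr; ATP measured via CellTiter-Glo, 30 min dark incubation, luminescence.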
An asterisk follows results filed as active; ? = inconclusive; nt = not tested or not shown; [ ] = another dose, or the depositor's remark. Unless noted, the call rests on the fitted dose curve; in most records, active means well fitted curve in the direction sought with a large enough effect; inconclusive means small, poorly fitted or top-dose-only effect, or another doubt; inactive means no such curve, though single readings can be large; an effect the other way counts as inactive or inconclusive.

SMILES | DT40 TDP1 CPT | SW480 rereplic | BCR signal inh | IL-1B inflam inh | MCF10A rerep | TDP1 cell noCPT
Cc1cccc(Oc2ccc(S(=O)(=O)N3CCCCC3)cc2N)c1 | ? | -6% | 1% | 27 | ? | ?
COc1cccc(CNC(=O)CCCn2c(=S)[nH]c3cc4c(cc3c2=O)OCO4)c1 | -26% | -1% | 1% | 18 | 13% | ?
CN(C)N1C(N)=C(C#N)C(c2cccc3ccccc23)C2=C1CC(c1ccccc1)CC2=O (configuration not stated) | 8.2µM* | ? | ? | -20 | 15µM* | 7.3µM*
O=C(CCNS(=O)(=O)c1ccccc1)NCC1CCCCC1 | -8% | -57% | -8% | 21 | -7% | -27%
COc1ccc(C(=O)/C=C/c2ccc(N(C)C)cc2)c(OC)c1 | 7.3µM* | ? | ? | -100* | 16µM* | 10µM*
CCCCn1c(N)c(N(CC(C)C)C(=O)CCN2C(=O)C3CC=CCC3C2=O)c(=O)[nH]c1=O (configuration not stated) | -3% | nt | nt | -1 | nt | 1%
COc1ccc2c(/C=N/Nc3ccc(C(=O)O)cc3)c[nH]c2c1 | 0% | 13% | ? | 74 | 17% | -22%
Cc1cccc(N=C2Sc3nc4c(C)c(C)ccc4cc3CN2CCN2CCOCC2)c1 | 18µM* | 1% | 12% | -59* | 12µM* | 23µM*
O=C(COC(=O)Cc1ccc(Cl)cc1)Nc1cc(S(=O)(=O)N2CCOCC2)ccc1N1CCCC1 | -3% | ? | -1% | 0 | 26% | -28%
Cc1cc(C)c2cc(C(=O)Nc3ccccc3)[nH]c2c1 | -26% | -13% | ? | -23 | 1% | -29%
Clc1ccc(CSc2nc(NCCc3ccccc3)c3ccccc3n2)cc1 | 9.2µM* | nt | 5% | nt | nt | 6.5µM*
Cc1cccc(C2Nc3cccc4cccc(c34)N2)c1 | ? | 1% | -3% | 9 | -4% | ?
CCOC(=O)c1c(NC(=O)c2ccc(S(=O)(=O)N3CCC(C)CC3)cc2)sc2c1CCN(C)C2 | 3.7µM* | nt | ? | nt | nt | 3.7µM*
O=C1CC(c2ccccc2)CC(=O)N1c1ccc(C(F)(F)F)cc1 | -7% | -5% | ? | 18 | ? | -12%
CCCOc1ccc(-c2nc(C#N)c(N3CCN(CC)CC3)o2)cc1 | ? | -1% | ? | -60* | ? | ?
Cc1ccc(-c2nc(Nc3ccc(O)cc3)c3ccccc3n2)cc1 | ? | ? | 3% | -88* | ? | 21µM*
COCCN(C(=O)C1CCCO1)c1c(N)n(CC(C)C)c(=O)[nH]c1=O (configuration not stated) | -1% | -20% | -3% | 1 | 2% | 23%
COc1cccc(CC2(CO)CCCN(Cc3ccccc3Cl)C2)c1 (configuration not stated) | ? | -10% | -1% | 0 | 4.6µM* | ?
COc1cc2[nH]c(=O)n(Cc3ccc(C(=O)NCc4ccccc4)cc3)c(=O)c2cc1OC | 18µM* | nt | nt | nt | nt | ?
COC(=O)CC1C(C)(C)C(=O)C2CC3C4=CC(=O)OC(c5ccoc5)[C@]4(C)CCC3[C@@]1(C)C2=O (some centres not stated) | 2% | nt | nt | nt | nt | -5%
Cc1ccc(/C=C2\CCCC3=C2NC(=S)NC3c2ccc(C)cc2)cc1 (configuration not stated) | -48% | 67% | -10% | -16 | 23% | ?
COc1ccccc1CNc1ncnc2onc(-c3ccc(F)cc3)c12 | -30% | nt | -4% | nt | nt | -32%
COc1ccc(N2CC(NC(=O)CCCc3ccccc3)CC2=O)cc1 (configuration not stated) | -2% | nt | -6% | nt | nt | -12%
CCCCCCCC/C=C\CCCCCCCC(=O)OC[C@@H](O)[C@H]1OC[C@H](O)[C@H]1O | 2% | nt | nt | nt | nt | 3%
